A selection: hits, their analogues and other compounds. The true share with any hit is near 4.7%.
TRHR agonist = activates the human TRH receptor; P34981; TRHR cells, calcium flux fluo-8, FDSS agonist mode; activation, % at 2 µM; 360,000 compounds, 0.18% hits; further: 0% is about no effect
Target sequence (P34981 whole entry, looked up): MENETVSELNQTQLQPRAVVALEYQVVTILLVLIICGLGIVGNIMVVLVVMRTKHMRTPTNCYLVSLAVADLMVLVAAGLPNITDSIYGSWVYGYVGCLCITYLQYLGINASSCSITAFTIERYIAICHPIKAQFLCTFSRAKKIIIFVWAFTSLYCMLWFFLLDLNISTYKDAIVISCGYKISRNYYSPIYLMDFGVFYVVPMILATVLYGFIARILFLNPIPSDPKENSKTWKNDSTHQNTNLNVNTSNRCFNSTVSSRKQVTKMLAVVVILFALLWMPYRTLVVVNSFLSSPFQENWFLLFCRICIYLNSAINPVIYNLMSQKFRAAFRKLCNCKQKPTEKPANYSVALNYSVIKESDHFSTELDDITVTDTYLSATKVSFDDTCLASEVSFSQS
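In this calcium-flux screen, cells bearing human TRHR are dye-loaded with fluo-8, baselined for 10 cycles, then exposed to library compounds; positive kinetic calcium responses during the agonist phase mark hits, with TRH as control.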
TRHR PAM = allosterically enhances the human TRH receptor. P34981. TRHR cells, fluo-8 calcium fluorescence, EC20 TRH enhancement. enhancement, % at 2 µM. 360,000 compounds, 0.66% hits. AID 493056; in the data active means enhancement above about 30%; further: 0% is about no effect
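TRHR-expressing cells loaded with fluo-8 calcium dye were read kinetically (ex 480/em 530) during compound addition, then stimulated with an EC20 of TRH (10 nM final). Enhancement of the Gq-mediated intracellular calcium response was scored.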
D1 potentiator = human D1 dopamine receptor positive modulation; P21728; HEK293 TREx D1 cells, calcium flux, dopamine EC20 potentiation; potentiation, % at 10 µM; 360,000 compounds, 0.036% hits; in the data active means potentiation above about 30%; further: 0% is about no effect
D1 antagonist = antagonists of human D1 dopamine receptor | P21728 | HEK293 TREx D1 cells, calcium flux, dopamine EC80; active compounds read low | activity change, negative = inhibition, % at 10 µM | 360,000 compounds, 3.2% hits; in the data active means activity change below about -30%; further: on the % scale 0 is the no-effect control and ±100 the full control effect
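HEK293 T-REx cells expressing inducible, force-coupled D1 receptor; no-wash Ca dye, 30–90 min RT. Cmpd → 180 s read at 1 Hz → EC80 DA → 180 s read.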
D1 agonist = human D1 receptor agonism | P21728 | HEK293 T-REx D1 cells, calcium flux, agonist mode | activation, % at 2 µM | 360,000 compounds, 1% hits; further: 0% is about no effect
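Agonism was scored from calcium flux recorded over 180 s (1 read/s) after pintool compound addition, following a 10-cycle baseline. Cells were inducible force-coupled HEK293 TREx D1, plated overnight at 30 C and loaded with no-wash calcium dye.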
Starred values were filed as active, the others as inactive; . = not tested or not shown. Unless noted, no stated cut-off is given here; in the data, active means activation above about 30%; inactive means the rest.

SMILES	TRHR agonist	TRHR PAM	D1 potentiator	D1 antagonist	D1 agonist
O=C(c1ccc(F)cc1)N1CCN(C2CCC(c3ccccc3)CC2)CC1 (stereo unspecified)	-0.5	10.9	1.4	-40.9*	2.7
CC(C(=O)NCc1ccccc1F)n1ccc2cc(S(=O)(=O)N3CCCC3)ccc21 (stereo unspecified)	0.3	3.8	-3.0	3.0	6.1
CC(=O)N1CCN(C(=O)c2ccc(Cl)c(S(=O)(=O)N3CCc4ccccc43)c2)CC1	-0.1	-9.1	-5.8	-8.1	-0.5
N#Cc1cc(C(=O)c2ccccc2O)cn(-c2ccc(Cl)cc2)c1=O	19.2	-0.3	-3.3	-2.3	19.2
CCOc1ccccc1CNC(=O)c1ccc(-c2nc(CSc3ccc(C)cc3)c(C)o2)cc1	1.4	-0.6	-2.4	6.1	14.2
Cc1cc(C)c(NC(=O)CN(C)S(=O)(=O)c2ccc3c(c2)c(=O)n(C)c(=O)n3C)c(C)c1	-0.1	6.2	4.2	6.0	3.4
COc1ccc(C2(c3ccc(OC)cc3)NC(=O)N(CC(=O)Nc3ccccc3C)C2=O)cc1	-0.8	35.6*	-5.3	17.0	-0.4
O=C(CSc1nc2ccsc2c(=O)n1Cc1ccccc1F)NCc1ccccc1Cl	0.2	-10.0	-2.5	17.2	6.5
Cc1ccc(/C=N/NC(=O)C(=O)N/N=C/c2ccc(C)o2)o1	-1.8	0.7	-2.3	-30.8*	-0.7
COc1ccc(C2CC(c3ccc4ccccc4c3)=NN2C(=O)CN2C(=O)CCC2=O)cc1 (stereo unspecified)	0.3	2.8	0.2	-30.2*	8.9
CCOC(=O)C1=C(C)NC(=O)CC1c1ccccc1OC (stereo unspecified)	-0.7	6.6	-6.6	3.6	2.0
CC1=C(C(=O)Nc2ccc(Cl)cc2)C(C(C)C)n2nc(SCc3ccc(Cl)cc3)nc2N1 (stereo unspecified)	1.3	7.6	0.3	-7.2	1.4
O=C(Nc1nnc(C2=COCCO2)o1)c1ccc(Br)cc1	-0.5	-3.3	-6.4	-34.0*	0.1
O=C(Cc1ccccc1)N/N=C/c1cccs1	-0.3	0.9	0.1	-5.5	0.3
CC(CN1CCN(c2ccccc2)CC1)c1ccccc1 (stereo unspecified)	-0.6	1.4	-15.0	-58.8*	22.1
O=C1C(Cl)=C(Nc2ccc(O)cc2)C(=O)c2ccccc21	0.5	-13.4	-3.9	-68.5*	10.6
COc1cc(/C=C2/CC/C(=C/c3ccc(O)c(OC)c3)C2=O)ccc1O	0.0	-5.2	10.8	-8.1	78.3*
CCOC(=O)/C(=N\Nc1ccc(C(C)=O)cc1)c1csc(Nc2ccccc2)n1	9.2	-18.8	-6.9	1.8	54.3*
Cc1ccc(S(=O)(=O)N2CCN(C)CC2)cc1-c1nnc2c3ccccc3c(C)nn12	-0.6	-3.4	0.8	-33.5*	-0.1
COc1ccc(C2CC(c3ccccc3)=NN2C(=O)COC(=O)c2cccnc2Cl)cc1 (stereo unspecified)	-0.9	2.4	-5.3	-12.1	8.0
O=C(N/N=C/c1cc([N+](=O)[O-])ccc1O)c1cccc(N2CCCC2=O)c1	0.0	-5.2	-4.4	-13.9	0.2
CCC(C)NC(=O)c1ccc2c(c1)N=C(C)c1cc(C)ccc1S2 (stereo unspecified)	-0.3	-1.4	-2.0	15.3	9.4
Clc1cccc(Nc2ncnc3c2cnn3-c2ccccc2)c1	-1.1	5.7	-15.3	-55.2*	6.1
CC1=NN(c2ccccc2)C(=O)/C1=C/c1c(O)n(-c2ccc(F)c(Cl)c2)[nH]c1=O	0.3	-1.0	-0.8	-11.2	1.0
COCCn1c(C)cc(C(=O)COC(=O)c2ccc(Br)o2)c1C	-0.5	-5.4	-1.1	6.8	4.5
SMILES	TRHR agonist	TRHR PAM	D1 potentiator	D1 antagonist	D1 agonist
CC(NC(=O)CNC(=O)c1sc2ccccc2c1Cl)c1ccc(S(N)(=O)=O)cc1 (stereo unspecified)	0.9	0.5	-3.9	-19.7	5.1
O=C(Nc1cccnc1)C1=NN(C2CCS(=O)(=O)C2)C(=O)CC1 (stereo unspecified)	-0.2	38.7*	-6.5	-22.7	0.8
Cc1cccc(N2CCN(C(=O)c3ccc4nc[nH]c4c3)CC2)c1C	-1.2	1.5	-7.2	-45.8*	20.1
Cc1noc(C)c1C(=O)Nc1nc(-c2ccc([N+](=O)[O-])cc2)cs1	0.1	-6.4	-8.1	-50.7*	25.4
CC(C)CC(=O)NC(NC(=S)Nc1ccccc1)C(Cl)(Cl)Cl (stereo unspecified)	0.2	5.2	-1.7	-16.5	13.5
CCOC(=O)c1c(C=O)c(C)n(Cc2ccc(C)cc2)c1C	-0.4	0.0	18.2	-56.0*	104.1*
COc1ccc(N2CC(NC(=O)C(c3ccccc3)c3ccccc3)CC2=O)cc1 (stereo unspecified)	-0.3	3.0	-2.8	.	-4.1
O=C(Nc1ccc(F)cc1)Nc1ccc2c(c1)CCC2	0.6	35.2*	-6.6	-17.4	1.9
Cc1ccccc1CS(=O)(=O)CCC(=O)NCCN1CCN(c2cccc(Cl)c2)CC1	-0.7	3.9	-7.0	-31.8*	11.4
CCCCNC(=O)Cn1cnc2sc(C)c(S(=O)(=O)N3CCN(c4ncccn4)CC3)c2c1=O	0.0	-5.0	-7.6	-1.5	2.1
Cc1cc(C)cc(NC(=O)CSc2nnc(CNC(=O)c3c(F)cccc3Cl)o2)c1	-1.0	8.7	4.4	-7.3	8.7
CCOC(=O)CC(N)c1ccc(OC)cc1 (stereo unspecified)	-0.3	-7.1	-10.2	-68.8*	-2.2
COc1cc([N+](=O)[O-])c2ncccc2c1	-1.0	0.5	4.5	-11.2	-1.5
Cc1ccc(NC2=CC(=O)C(=O)c3ccccc32)cc1	-0.2	0.7	1.2	1.1	-0.8
COc1ccc(-c2cn3nc(N4CCC(C(=O)Nc5cccc(Cl)c5)CC4)sc3n2)cc1	0.2	6.0	-3.4	-3.2	1.8
Cc1ccccc1CNCCCSc1nnnn1-c1ccccc1	0.2	-2.5	-1.2	4.0	35.6*
CCCOc1ccc(C2C(=O)N(C3CCCCCC3)CC(=O)N2Cc2ccc(OC)cc2)cc1OC (stereo unspecified)	-0.7	-1.6	-0.5	-4.2	-2.0
O=C(CCNS(=O)(=O)c1ccccc1C(F)(F)F)NC1CCCCCC1	0.1	-2.4	-6.0	-1.1	0.2
CC(C)c1ccc(/C=C(\C#N)c2nc(-c3ccc(O)cc3)cs2)cc1	7.8	0.8	-1.1	-17.5	12.8
COc1ccccc1Oc1coc2c(CN3CCOCC3)c(O)ccc2c1=O	-0.1	36.8*	-4.0	-8.4	2.1
O=C(Cc1nnc(-c2cc3ccccc3[nH]2)o1)Nc1cc(C(F)(F)F)ccc1Cl	-0.3	-3.7	-4.3	5.4	0.8
COc1cccc(-c2ccc3c(N)c(C(=O)c4ccc(Br)cc4)sc3n2)c1	16.1	-1.4	-0.7	-4.2	80.5*
O=C1CSC(=S)N1c1cccc(Br)c1	-0.5	-16.4	-15.7	-82.5*	3.1
